Only some compounds are listed: those with a hit (about 2.9% of all), similar ones and a draw of the others.
PAFAH2 inh: inhibitors of human PAFAH2; Q99487; recombinant PAFAH2, FP-rhodamine activity probe, fluorescence polarization; inhibition, % at 3.39 µM; hit rate 0.99% among 340,000; AID 492956;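 active means inhibition above the mean over all tested compounds plus 3 SD, cut at about 30% in these data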;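 further: inhibitors block probe labeling of enzyme so polarization drops; 0% = enzyme with DMSO and 100% = wells lacking PAFAH2 protein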
PAFAH1B3 FP inh: inhibitors of human PAFAH1B3. inhibition, % at 3.39 µM. recombinant PAFAH1B3, FP-rhodamine probe, fluorescence polarization. hit rate 0.28% among 340,000;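 active means inhibition above the screen-wide average of all tested compounds plus 3 SD, cut at about 25% in these data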;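 further: 0% = enzyme with DMSO only and 100% = wells lacking PAFAH1B3 protein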
PAFAH1B2 inh: inhibitors of human PAFAH1B2 | AID 492953 | hit rate 1.2% among 340,000 | recombinant PAFAH1B2, FP-rhodamine activity probe, fluorescence polarization | inhibition, % at 3.39 µM | P68402;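 active means inhibition above the mean of all tested compounds plus 3 SD, cut at about 24% in these data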;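 further: 0% = enzyme with DMSO and 100% = wells lacking PAFAH1B2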
Fam108B inh: Fam108B inhibition, counter-screen for RBBP9 inhibitors; recombinant Fam108B, FP-Rh probe fluorescence polarization; inhibition, % at 9.51 µM; hit rate 0.33% among 300,000;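 active means inhibition above the screen mean inhibition plus 3 SD, computed separately per campaign, cut at about 18% in these data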;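 further: inhibitors lower polarization as less probe binds the enzyme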
pPAFAH FP inh: inhibitors of human plasma PAF acetylhydrolase (pPAFAH). hit rate 1.5% among 330,000. Q13093. inhibition, % at 3.39 µM. recombinant pPAFAH, FP-rhodamine probe fluorescence polarization;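 active means inhibition above the mean inhibition across the screen plus 3 SD, cut at about 25% in these data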;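 further: inhibitors block binding of the rhodamine activity-based probe so polarization drops; 0% = enzyme with DMSO and 100% = wells lacking pPAFAH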
PME-1 primary: blocks human protein phosphatase methylesterase 1; Q9Y570; recombinant PME-1, FP-Rh probe fluorescence polarization; inhibition, % at 5.9 µM; hit rate 0.53% among 320,000;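 active means inhibition above the campaign mean of all compounds plus 3 SD, cut at about 26% in these data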;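 further: competitive labeling of PME-1 active site by serine hydrolase directed probe; 0% = PME-1 with DMSO and 100% = wells lacking PME-1 enzyme; inhibitors block probe labeling so polarization falls and inhibition rises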
Target sequence (Q9Y570 whole entry, looked up): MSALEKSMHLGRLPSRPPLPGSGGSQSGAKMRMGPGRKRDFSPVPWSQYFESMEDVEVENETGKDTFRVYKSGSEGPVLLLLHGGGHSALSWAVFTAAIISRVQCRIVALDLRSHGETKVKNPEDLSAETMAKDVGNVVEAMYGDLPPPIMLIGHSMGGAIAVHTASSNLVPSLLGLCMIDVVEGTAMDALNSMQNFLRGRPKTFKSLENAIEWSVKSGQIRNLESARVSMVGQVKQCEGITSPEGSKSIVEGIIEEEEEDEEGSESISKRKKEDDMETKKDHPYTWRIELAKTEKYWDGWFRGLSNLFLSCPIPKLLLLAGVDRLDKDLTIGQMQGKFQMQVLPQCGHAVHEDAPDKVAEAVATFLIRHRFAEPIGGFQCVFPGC
PAFAH2 FP conf: confirmation of human PAFAH2 inhibitors; shares compounds with PAFAH2 inh; recombinant PAFAH2, FP-rhodamine activity probe, fluorescence polarization; inhibition, % at 3.39 µM; hit rate 65% among 2,300; AID 493030;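 active means mean inhibition over three repeats above a set limit taken from the earlier primary screen, cut at about 30% in these data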;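 further: inhibitor blocks binding of rhodamine activity probe so polarization falls; 0% = enzyme with DMSO and 100% = wells lacking PAFAH2 protein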
Starred values were filed as active, the others as inactive; x = no result shown.

SMILES	PAFAH2 inh	PAFAH1B3 FP inh	PAFAH1B2 inh	Fam108B inh	pPAFAH FP inh	PME-1 primary	PAFAH2 FP conf
COc1cccc(CNC(=O)CCC2CCCN(Cc3cc4ccccc4o3)C2)c1 (stereo unspecified)	-3.1	7.2	2.0	-1.9	20.9	0.3	x
N=C1C(c2nc(-c3ccc(Cl)cc3)cs2)=C(O)CN1CCCN1CCOCC1	30.1*	4.6	2.9	6.1	20.4	4.2	30.3*
O=C(O)C(C(=O)/C=C/c1ccco1)=C1SCCS1	11.9	4.2	5.8	-3.7	24.0	-2.4	x
Nc1ccc(C(=O)N/N=C/c2cn(Cc3ccccc3F)c3ccccc23)cc1	-0.8	8.3	8.7	x	x	x	x
COCCN1CCC(CNCc2cn(-c3cc(C)ccc3C)nc2-c2ccccc2)C1 (stereo unspecified)	-4.5	0.8	4.0	1.8	-1.5	-3.0	x
COCCNC(=O)COC(=O)c1ccc(OCC(=O)Nc2ccccc2OC)c(OC)c1	32.2*	11.9	2.7	-2.8	1.4	-1.6	19.4
O=C(c1ccccc1)n1ccc(-c2cccs2)n1	43.3*	-2.0	0.8	-0.4	1.2	3.3	23.4
Cc1cc(NC(=O)COC(=O)C2CC2)ccc1Br	77.4*	-3.5	-2.4	x	14.0	0.3	74.3*
O=C(COC(=O)c1ccco1)NC(c1ccccc1)c1ccccc1	17.4	7.2	2.6	-3.5	2.3	1.7	x
O=C(NCCOc1ccccc1)C1Nc2ccc(OC(F)(F)F)cc2C2C=CCC12 (stereo unspecified)	3.7	18.3	-0.6	-1.7	4.0	3.3	x
COc1cc(/C=C/C(=O)OCC(=O)NCc2cccs2)ccc1OCC#N	52.6*	-2.0	1.5	2.2	5.8	15.1	52.0*
COc1cc(/C=C/C(=O)OCC(=O)Nc2cc(S(=O)(=O)N3CCOCC3)ccc2Cl)cc(OC)c1OC	17.6	1.8	1.5	x	-0.4	x	x
COc1ccc(CCNC(=O)[C@@H](NC(=O)c2ccccc2F)C(C)C)cc1OC	-1.9	5.6	3.3	-0.2	7.3	0.1	x
CCc1cc(C(=O)N2CCN(S(=O)(=O)c3ccc(Cl)cc3)CC2)sc1C	21.4	5.0	13.2	x	2.0	3.6	x
CCS(=O)c1ccccc1C(=O)OCC(=O)Nc1ccc2ccccc2c1 (stereo unspecified)	69.6*	11.4	-0.3	x	7.9	x	66.6*
CNC(=O)C(=O)NCCCN1CCOCC1	-2.2	3.1	5.7	-1.3	2.8	2.8	x
CCOc1cc(/C=N/NC(=O)c2cc(C)n(-c3ccc(F)cc3)c2C)ccc1O	-2.4	10.7	6.6	4.5	13.7	17.5	x
CC1CCCC(NC(=O)COC(=O)/C=C/c2ccc3c(c2)OCO3)C1C (stereo unspecified)	82.1*	1.4	3.5	-1.4	4.0	1.2	75.5*
COc1ccc(C(=O)OCN2C(=O)c3ccccc3C2=O)cc1	36.8*	1.3	2.5	-3.7	-3.0	-1.5	23.8
Cc1ccc(C)c(S(=O)(=O)N2CCN(C(=O)c3cncc(Br)c3)CC2)c1	-0.7	3.6	7.9	0.8	-1.5	4.5	x
O=C(COC(=O)c1ccc(F)cc1F)Nc1cccc(S(=O)(=O)N2CCOCC2)c1	33.8*	-8.4	2.6	x	x	x	34.7*
Cc1cc2c(=O)oc(-c3ccccc3Br)nc2s1	69.3*	4.7	3.1	x	x	x	51.6*
CC(C)C(=O)N(c1ccc2oc(=O)sc2c1)S(=O)(=O)c1cccs1	44.3*	8.6	1.5	4.3	8.3	2.3	41.6*
COc1ccc2[nH]c(=O)c(CN(Cc3nnnn3Cc3ccco3)C3CCCCC3)cc2c1	4.0	2.7	-0.3	-2.4	9.0	2.5	x
COc1cc2nc(-c3cccs3)oc(=O)c2cc1OC	40.8*	16.7	0.4	14.7	-2.1	-4.1	23.0
Cc1cc(NC(=O)COC(=O)c2cc3c(s2)CCC(C)C3)no1 (stereo unspecified)	29.9*	4.9	5.0	-9.6	-2.0	-3.9	27.8
CN1C(=O)C(C)(C)c2cc(S(=O)(=O)N3CCN(c4cccc(Cl)c4)CC3)ccc21	7.2	7.8	-4.5	-4.9	16.9	3.9	x
